The whole screen tested about 16,000 compounds, of which about 10 (0.06%) were called active. For the sample, actives were picked, then their nearest neighbours and some compounds at random. Unmarked numbers belong to inactive results. No stated cut-off is given here; in the data, active means inhibition above about 45%; inactive means the rest.
target: Toll-like receptor 4 (Homo sapiens) (UniProt O00206); test: blocks binding of human TLR4 to MyD88 (AID 811); settings: Cell-based TLR4-MyD88 binding inhibition assay; at 10 µM; hits give high values
Sequence (O00206 whole entry, looked up): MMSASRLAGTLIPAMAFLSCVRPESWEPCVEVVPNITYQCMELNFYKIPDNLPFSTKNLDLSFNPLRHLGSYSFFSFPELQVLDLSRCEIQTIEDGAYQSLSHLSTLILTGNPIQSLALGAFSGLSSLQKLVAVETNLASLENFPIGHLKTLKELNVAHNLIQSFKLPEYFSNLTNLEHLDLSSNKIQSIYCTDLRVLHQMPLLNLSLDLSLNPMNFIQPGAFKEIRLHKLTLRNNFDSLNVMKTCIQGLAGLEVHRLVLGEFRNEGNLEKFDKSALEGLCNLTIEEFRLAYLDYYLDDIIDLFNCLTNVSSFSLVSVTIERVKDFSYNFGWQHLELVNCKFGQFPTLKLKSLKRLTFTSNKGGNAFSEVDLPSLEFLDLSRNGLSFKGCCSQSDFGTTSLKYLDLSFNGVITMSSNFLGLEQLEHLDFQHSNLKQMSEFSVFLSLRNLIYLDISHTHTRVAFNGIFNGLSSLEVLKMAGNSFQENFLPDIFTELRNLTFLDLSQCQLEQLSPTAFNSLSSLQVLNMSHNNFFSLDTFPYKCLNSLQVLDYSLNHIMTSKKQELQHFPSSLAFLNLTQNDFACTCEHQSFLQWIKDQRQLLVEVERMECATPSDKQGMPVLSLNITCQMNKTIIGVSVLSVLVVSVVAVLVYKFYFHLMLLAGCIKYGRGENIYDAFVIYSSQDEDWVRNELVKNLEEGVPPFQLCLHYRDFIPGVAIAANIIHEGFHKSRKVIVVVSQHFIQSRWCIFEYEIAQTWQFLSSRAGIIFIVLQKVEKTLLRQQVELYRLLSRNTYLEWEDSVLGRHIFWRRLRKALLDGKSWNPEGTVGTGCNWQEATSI

Row | Structure (SMILES) | inhibition
1 | NS(=O)(=O)c1cccc(NC(=O)c2ccccc2)c1 | 2.32%
2 | NC(=NC(=O)CCn1c(=O)oc2ccccc21)c1cc(Cl)cc(Cl)c1 | -2.8%
3 | O=c1[nH]c2ccccc2s1 | 2.88%
4 | O=C(O)CCC(=O)Nc1ccc2c(c1)OCCCO2 | -5.34%
5 | O=C(O)c1cnc(NCc2ccccc2)s1 | -1.62%
6 | COC(=O)/C=C/c1cn(C2OCC(CO)C2O)c(=O)[nH]c1=O (stereo unspecified) | 5.73%
7 | O=S(=O)(Nc1ccc2[nH]ccc2c1)c1cccs1 | 14.7%
8 | N#CCSc1ccc2ccccc2c1 | -1.93%
9 | O=C1C=C(SCC(=O)c2ccccc2)SC(c2ccc(Cl)cc2)C1 (stereo unspecified) | -2.02%
10 | CC(C)[C@H]1COC(c2cccc(C3=N[C@@H](C(C)C)CO3)n2)=N1 | 5.5%
11 | CSc1sc(C(=O)Nc2cccc(C(F)(F)F)c2)cc1S(=O)(=O)C(C)C | 0%
12 | CN(C)c1cc(-c2cc(Cl)sc2Cl)oc(=O)c1Cl | -4.82%
13 | Cn1cc(C(=O)c2ccc(Cl)cc2)cc1/C=C(\C#N)S(=O)(=O)c1ccc(C(F)(F)F)cn1 | -4.67%
14 | O=C(NCc1ccccc1)c1cc2sccc2s1 | 3.11%
15 | CC(C)(C)C(=O)NNC(=O)c1ccc(Oc2ccc(C3SCCS3)cc2)o1 | -1.82%
16 | OCCNC(=S)Nc1ccccc1-c1ccccc1 | 6.35%
17 | N#C/C(=C\c1ccsc1Sc1ccc(Cl)cc1)S(=O)(=O)c1ccc(Cl)cc1 | -3.72%
18 | Cc1nc2sc(-c3ccccc3)cc2c(=O)o1 | 4.05%
19 | N#Cc1c(C(F)(F)F)cc(-c2cccs2)nc1N1CCCCC1 | -4.83%
20 | CSc1sc(C(N)=O)cc1C#N | -2.28%
21 | N#Cc1c(-c2cccs2)oc(-n2cccc2)c1-c1cc(Br)cs1 | 6.38%
22 | COc1ccc(OC)c(CCCc2cc(OC)ccc2OC)c1 | -1.32%
23 | CC(=O)c1ccc(C#Cc2ccccc2)cc1 | -5.26%
24 | Oc1[nH]c2ccc(F)cc2c1N=NC(=S)NC1CC2C=CC1C2 (stereo unspecified) | -1.4%
25 | Cc1c(N/N=C(\C#N)c2nc3ccccc3[nH]2)c(=O)n(-c2ccccc2)n1C | 3.99%
26 | Cc1ccc(C(=O)N2CCN(c3cccc4[nH]ccc34)CC2)cc1 | -3.77%

Row | Structure (SMILES) | inhibition
27 | N#CC(Cc1ccccc1)Sc1ccccc1 (stereo unspecified) | 5.75%
28 | O=C(O)c1ccccc1/C=N/Nc1cc(Cl)ccc1Cl | -2.5%
29 | COC(=O)c1cnc(N2CCCN(C(=O)C3COc4ccccc4O3)CC2)nc1C(F)(F)F (stereo unspecified) | -1.67%
30 | Cc1ccccc1NC(=O)NCc1ccco1 | 0.5%
31 | O=C(NNc1ccccc1C(F)(F)F)NS(=O)(=O)c1ccc(Cl)cc1 | 2.98%
32 | CC1=CC(=O)C(CCC2=CC(=O)C(C)=CC2=O)=CC1=O | -7.79%
33 | CC(=O)Nc1ccc(C)cc1N=Cc1ccncc1 | -3.13%
34 | O=C(Nc1ccccc1N1CCOCC1)C1CCN(c2nccc(C(F)(F)F)n2)CC1 | 1.1%
35 | FC(F)(F)c1ccc(-n2cn[nH]c2=S)cc1 | -1.09%
36 | O=C(O)CC1(CC(=O)NCc2ccco2)CCCCC1 | -10.3%
37 | CCOC(=O)CN1C(=O)/C(=C\c2ccc(C)o2)N=C1c1ccccc1 | 0.42%
38 | CSc1nccc(-c2ccc(S(=O)(=O)n3nc(C)c(Br)c3C)s2)n1 | 2.65%
39 | Nc1c(-c2nnc(SCC(=O)c3ccccc3)o2)cnn1-c1ccccc1 | -5.52%
40 | CCOC(=O)c1cc(C)n(-c2cccc([N+](=O)[O-])c2)c1-c1ccccc1 | -2.88%
41 | CN(C)C(=O)Nc1ccc(C(C)(C)C)cc1 | -8.78%
42 | N#CC(c1cc2ccccc2cn1)c1ccc2c(c1[N+](=O)[O-])C(=O)c1ccccc1C2=O (stereo unspecified) | 8.07%
43 | CC1(C)CC(=O)C=C(N2CCOCC2)C1 | -0.03%
44 | CC(C)CC(F)Cc1cnc(=O)[nH]c1 (stereo unspecified) | -2.36%
45 | CCCN(CCC)S(=O)(=O)c1ccc(C(=O)NNC(=O)c2cc(OC)c(OC)c(OC)c2)cc1 | -4.25%
46 | O=C(NNC(=S)Nc1ccc(S(=O)(=O)N2CCCCC2)cc1)c1ccncc1 | 7.23%
47 | CNC(=O)c1ccccc1I | -1.84%
48 | Cc1cc(S(=O)(=O)Oc2ccc(OCc3ccccc3)cc2)c(C)cc1Cl | 9.02%
49 | CCOc1cc(-c2cccs2)nc(N)n1 | 1.81%
50 | Cc1nnc(Sc2ccc([N+](=O)[O-])c(Sc3nnc(C)s3)n2)s1 | -6.36%
51 | N/C(=N\OC(=O)c1ccc([N+](=O)[O-])o1)c1ccc(OCc2ccc(Cl)cc2)c(Cl)c1 | -0.21%
52 | Cc1ccc2sc(NC(=O)NC(=O)c3c(Cl)cccc3Cl)nc2c1 | -10.8%

Row | Structure (SMILES) | inhibition
53 | Cc1ccc(S(=O)(=O)NNC(=O)c2ccccc2N)cc1 | -4.45%
54 | O=C(O)c1nccnc1C(=O)NCCSCc1c(F)cccc1Cl | -7.53%
55 | O=S(=O)(c1ccc(Cl)c(Cl)c1)N1CCc2c([nH]c3ccccc23)C1C(F)(F)F (stereo unspecified) | 0.92%
56 | CC(C)(C)NC(=O)N/N=C/c1[nH]ncc1Br | 20.8%
57 | NC(=O)c1c(C(F)(F)F)cc(C(F)(F)F)cc1C(F)(F)F | -6.47%
58 | CC1(C)CC(=O)c2c(NCc3ccco3)sc(C#N)c2C1 | 8.27%
59 | CCOC(=O)c1cc(CC)sc1NC(=O)c1cccc(C(F)(F)F)c1 | 1.92%
60 | CCOC(=O)Cn1cc(Cl)ccc1=O | -0.56%
61 | Cc1ccc(N=C2SC3(CC3)C(=O)N2c2ccc(C)cc2)cc1 | -5.53%
62 | Cc1noc(C)c1S(=O)(=O)N1CCN(C2c3ccccc3-c3ccccc32)CC1 | -0.47%
63 | N/N=c1/nc2sccn2c2ncccc12 | -0.03%
64 | CCc1cnc(NS(=O)(=O)c2cc(Cl)sc2Cl)nc1-c1c(F)cccc1F | -8.06%
65 | CCOC(=O)C1=C(C)NC(=O)NC1c1ccc(-c2cccc([N+](=O)[O-])c2)o1 (stereo unspecified) | -3.21%
66 | Cn1cnnc1SC/C=C/c1ccccc1 | -13.5%
67 | NC(=O)c1cccc2c1OCCO2 | 10.1%
68 | CCOC(=O)CNC(=O)c1ccc(-c2cccc([N+](=O)[O-])c2)o1 | 2.51%
69 | CC(=O)c1nnc2cc(C)nn2c1C | 3.88%
70 | CCOC(=O)Cc1nnc(-c2ccc(Cl)cc2)o1 | -0.7%
71 | O=c1oc2c3ccccc3c3oc(=O)sc3c2s1 | 50.3% (active)
72 | O=[N+]([O-])c1ccc(N2CCC2)cc1 | 8.05%
73 | COc1ccc(/C=N/Nc2nc(C)cc(=O)[nH]2)c(OC)c1 | -3.66%
74 | CC(C)(C)C(=O)OCC(N)=S | -7.02%
75 | CCOC(=O)c1c(NS(=O)(=O)c2cccc3nsnc23)sc(C)c1C | -17.3%
76 | COc1ccc(COCC(O)CN2CCN(c3ccc(C(F)(F)F)cn3)CC2)cc1 (stereo unspecified) | -3.92%
77 | CN(C(=O)Nc1ccc(Cl)cc1)n1cnc2ccccc2c1=O | -8.6%
78 | Cn1c(CN2C(=O)CSc3ccc(C(F)(F)F)cc32)nnc1SCC(=O)c1ccccc1 | -0.94%

Row | Structure (SMILES) | inhibition
79 | Cc1nn(C)c(C)c1Sc1nccc(-c2cccnc2)n1 | -8.01%
80 | N#Cc1cccnc1NNC(=O)c1ccccc1C(=O)O | 4.06%
81 | Cc1cc(NC(=O)c2cc(-c3ccccc3)c(C(F)(F)F)s2)no1 | -1.45%
82 | Cc1ccccc1C(=O)NNC(=O)c1ccccc1C1=NCCCN1 | 4.96%
83 | FC(F)(F)c1csc(N/N=C/c2ccccc2Cl)n1 | -1.14%
84 | Cc1ccc2oc(=O)n(CC/C(N)=N/OC(=O)c3ccc(C(F)(F)F)nc3C)c2c1 | 8.34%
85 | Cc1cc(NCc2cccnc2)no1 | -4.99%
86 | CC(=O)OCc1ccc(COC(C)=O)c(OC(C)=O)c1OC(C)=O | -11.5%
87 | N/C(=N\OC(=O)c1ccc(Cl)cc1)c1cccc(CS(=O)(=O)c2ccccn2)c1 | -5.81%
88 | Cc1cc2nsnc2cc1Cl | 0.39%
89 | Cc1cc2c(cn1)C(=O)c1ccccc1-2 | -3.73%
90 | COC(=O)c1sccc1-c1ccc(/C(C)=N/NC(N)=O)o1 | 0.98%
91 | CS(=O)(=O)c1ccc(C(=O)Nc2cccc(Cl)c2)cc1 | -0.58%
92 | N/C(=N\OC(=O)c1cccc(Cl)c1)c1ccc2nonc2c1 | 1.32%
93 | N#Cc1c(N)nc2c3c1NC(O)(c1ccccc1)C(C#N)C3c1cc(Cl)ccc1O2 (stereo unspecified) | -1.34%
94 | CC(CC(=O)O)Oc1ccc(Cl)cc1[N+](=O)[O-] (stereo unspecified) | -0.53%
95 | Cc1ccc(CC(=O)c2cccnc2)cc1 | 3.89%
96 | CCCc1nc(N)ncc1C(=O)OCC | -3.52%
97 | O=C(NNC(=S)Nc1ccccc1Cl)c1ccc(OC(F)(F)F)cc1 | 6.01%
98 | O=C(CSc1nc2ccccc2o1)N1CCC(n2cccc2)CC1 | -8.01%
99 | O=C(c1ccc(Oc2ccc(Cl)cc2)c([N+](=O)[O-])c1)N1CCCC1 | 0.91%
100 | Clc1cncc(Cl)c1N/N=C/C1CC2C=CC1C2 (stereo unspecified) | 5.74%
101 | FC(F)(F)c1ccc(Cl)c(NC(=S)NN=C2CCCCCC2)c1 | 0.56%

— PubChem BioAssay AID811 (The Scripps Research Institute Molecular Screening Center, 2007)
